Compounds without any hit were thinned out: in the full panel of roughly 83,000, 20% have a hit.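 Percent growth is the endpoint: 0 to 100 indicates growth inhibition (40 means 60% inhibition), 0 means no net growth, and negative values indicate cell death.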 The source made the active and inactive calls. Rule for the calls: active = growth percent below 10; inactive = the rest.
Tested on: SF-268 CNS
Assay: NCI-60 one-dose screen, 48 h (100 = growth as untreated, 0 = no growth, -100 = all killed)
Settings: 10 µM unless noted

SMILES | growth
O=C1c2ccccc2C(=O)c2c1ccc1[nH]c(-c3cccs3)nc21 | 87.6% (inactive)
CN1CCN(Cc2ccc(NC(=O)c3cncc(C#Cc4cncn5ccnc45)c3)cc2C(F)(F)F)CC1 | 92.4% (inactive)
CC(C)(C)c1cc(/C=N\NC(=O)/C=C/C=C/c2ccc3c(c2)OCO3)c(O)c(C(C)(C)C)c1 | 67.4% (inactive)
CCCc1cc(=O)n2c(C(=O)Nc3ccc(F)cc3)c(C(=O)Nc3ccc(F)cc3)sc2n1 | 18.1% [30 µM] (inactive)
O=C(O)COc1ccc(Cl)cc1C1CCCCC1 | 102% (inactive)
NC(=O)c1cc(Br)ccc1NC(=O)/C=C/c1ccccc1 | 43.5% (inactive)
Cc1nn(-c2ccc(F)cc2)c2ncnc(Oc3ccc(NC(=O)Nc4ccc(Cl)c(C(F)(F)F)c4)cc3)c12 | 93.4% (inactive)
CSc1nc(-c2cccc(NC(=O)CCl)c2)c(C#N)c(=O)n1C | 61.5% (inactive)
CCCCN(CCCC)CCCn1c(-c2ccccc2)ccc1-c1ccccc1 | 73.7% (inactive)
Cc1c(/C=C/[N+](=O)[O-])ccc2c1[nH]c1ccccc12 | 108% (inactive)
c1ccc(Cn2cc(-c3nc4ccccc4s3)c3cccnc32)cc1 | 99% (inactive)
O=C(N/N=C/c1c[nH]c2ccccc12)c1cc(-c2ccccc2)on1 | 85.9% (inactive)
CCCn1c(=O)[nH]c(N)c([C@H]2c3ccccc3Oc3[nH]c(=O)n(CCC)c(=O)c32)c1=O | 94.4% (inactive)
CC(=O)O[C@H]1[C@@H]2OC(=O)C(CSc3ccccc3)[C@@H]2C[C@H]2O[C@]2(C)CC/C=C(\C)CCC[C@@H]1C (stereo not given in full) | 44.7% (inactive)
O=C1Nc2ccc(Br)cc2C12Oc1ccccc1C1CC(c3ccc(F)cc3)=NN12 (stereo not given) | 85.5% (inactive)
C=C1c2nc3ccccc3n2C=C(c2cccc(Cl)c2)N1Cc1ccc(OC)cc1 | 21.7% (inactive)
C#CC(F)(F)[C@]1(O)CC[C@H]2[C@@H]3CCC4=CC(=O)CCC4=C3[C@@H](c3ccc(C(C)=O)cc3)C[C@@]21C | 36.3% (inactive)
CC(=O)O[C@H]1CC[C@]2(C)[C@H]3CC=C4[C@@H]5CC(C)(C)CC[C@]5(C(=O)NCCNCCNCCN)CC[C@@]4(C)[C@]3(C)CC[C@H]2C1(C)C | 87.1% (inactive)
COc1ccc(-c2cc(NC(=O)Nc3ccc4ncsc4c3)no2)cc1 | 105% (inactive)
CCN(CC)c1ccc(-c2cc(-c3cc(OC)c(OC)c(OC)c3)nc(N3CCOCC3)c2C#N)cc1 | 39.6% (inactive)
CC1=CC(=NN=c2cc(C)n([O-])c(C)c2)C=C(C)[N+]1=O | 106% (inactive)
Cc1ccc2oc(=O)cc(C3c4ccc([nH]4)C(c4cc(=O)oc5ccc(C)cc45)c4ccc([nH]4)C(c4cc(=O)oc5ccc(C)cc45)c4ccc([nH]4)C(c4cc(=O)oc5ccc(C)cc45)c4ccc3[nH]4)c2c1 (stereo not given) | -39.5% (active)
COc1cc2c(cc1-c1c(C)noc1C)ncc1nc(C3CCOCC3)n([C@@H](C)COC(F)F)c12 | 70.8% (inactive)
Cc1[nH]c(-c2cc(N)ccc2Cl)c2c1C(=O)CCCC2 | 53.5% (inactive)
O=S(=O)(Nc1ccc(Br)c(Cl)c1)c1ccc(-c2cnc(C3CC3)o2)cc1 | 50.3% (inactive)
C=CC(=O)Nc1cccc(-c2nc(SC)nc(NCCN3CCOCC3)c2C#N)c1 | 83.8% (inactive)

Tested on: SF-295 CNS
Assay: as above
Settings: 10 µM unless noted

SMILES | growth
Cc1ccc(-c2onc3c(=O)[nH]nc(-c4ccccc4)c23)cc1 | 23.7% (inactive)
O=C1CSC(=S)N1CCc1ccc(O)cc1 | 97.5% (inactive)
CNC(=O)c1cc(Oc2ccc(NC(=O)Nc3ccc(Cl)c(OC(F)(F)F)c3)c(F)c2)ccn1 | 21.3% (inactive)
N#C/C(=C\c1ccc(-c2ccc(Cl)c(Cl)c2)o1)c1nc(-c2ccco2)cs1 | 98.7% (inactive)
O=S(=O)(Nc1ccc(OC(F)F)cc1)c1ccc(-c2cnc(C3CC3)o2)cc1 | 53.3% (inactive)
O=C1Nc2cc(-c3ccc(O)cc3)ccc2/C1=C/c1ccc[nH]1 | -20.7% (active)
CON1C(=O)CC[C@]2(C)[C@H]3CC[C@@H]4C([C@@]5(C)CCC(=O)O5)CC[C@@]4(C)[C@]3(C)CC[C@H]2C1(C)C (stereo not given in full) | 104% (inactive)
Cn1cc(C(=O)c2nc(-c3c[nH]c4ccc(Br)cc34)no2)c2cc(F)ccc21 | 97.6% (inactive)
COc1ccc(-n2nc(C)c3c(Nc4ccc(NC(=O)Nc5cccc(C(F)(F)F)c5)cc4)ncnc32)cc1 | -44.1% (active)
CC(C)C1=C[C@@]23CC[C@@H]4[C@](C)(CCC[C@@]4(C)C(=O)N4CCCNCC4)[C@H]2C[C@@H]1[C@H]1C(=O)CCC(=O)[C@H]13 | 93.7% (inactive)
C#CCOc1ccc2ncnc(N3CCC(NC(=O)CCl)CC3)c2c1 | 109% [8.25 µM] (inactive)
Cc1ccc(NC(=O)/C=C/c2ccccc2)c(C(N)=O)c1 | 15.2% (inactive)
COc1ccc(/C=C\c2cc(OC)c(OC)c(OC)c2)cc1OC(=O)c1cccc(Cn2cc(CCOC(=O)[C@H](N)Cc3cn(C)c4ccccc34)nn2)c1 | 14.2% (inactive)
O=C1c2ccccc2C(=O)c2c1ccc1[nH]c(-c3cccs3)nc21 | 120% (inactive)
CN1CCN(Cc2ccc(NC(=O)c3cncc(C#Cc4cncn5ccnc45)c3)cc2C(F)(F)F)CC1 | 91.7% (inactive)
CC(C)(C)c1cc(/C=N\NC(=O)/C=C/C=C/c2ccc3c(c2)OCO3)c(O)c(C(C)(C)C)c1 | 92.9% (inactive)
CCCc1cc(=O)n2c(C(=O)Nc3ccc(F)cc3)c(C(=O)Nc3ccc(F)cc3)sc2n1 | 73% [30 µM] (inactive)
O=C(O)COc1ccc(Cl)cc1C1CCCCC1 | 109% (inactive)
NC(=O)c1cc(Br)ccc1NC(=O)/C=C/c1ccccc1 | 51.3% (inactive)
Cc1nn(-c2ccc(F)cc2)c2ncnc(Oc3ccc(NC(=O)Nc4ccc(Cl)c(C(F)(F)F)c4)cc3)c12 | 102% (inactive)

SMILES | growth
CSc1nc(-c2cccc(NC(=O)CCl)c2)c(C#N)c(=O)n1C | 98.7% (inactive)
CCCCN(CCCC)CCCn1c(-c2ccccc2)ccc1-c1ccccc1 | 60% (inactive)
Cc1c(/C=C/[N+](=O)[O-])ccc2c1[nH]c1ccccc12 | 103% (inactive)
c1ccc(Cn2cc(-c3nc4ccccc4s3)c3cccnc32)cc1 | 102% (inactive)
O=C(N/N=C/c1c[nH]c2ccccc12)c1cc(-c2ccccc2)on1 | 98.2% (inactive)
CCCn1c(=O)[nH]c(N)c([C@H]2c3ccccc3Oc3[nH]c(=O)n(CCC)c(=O)c32)c1=O | 88.1% (inactive)
CC(=O)O[C@H]1[C@@H]2OC(=O)C(CSc3ccccc3)[C@@H]2C[C@H]2O[C@]2(C)CC/C=C(\C)CCC[C@@H]1C (stereo not given in full) | 49.3% (inactive)
O=C1Nc2ccc(Br)cc2C12Oc1ccccc1C1CC(c3ccc(F)cc3)=NN12 (stereo not given) | 97.9% (inactive)
C=C1c2nc3ccccc3n2C=C(c2cccc(Cl)c2)N1Cc1ccc(OC)cc1 | 2.35% (active)
C#CC(F)(F)[C@]1(O)CC[C@H]2[C@@H]3CCC4=CC(=O)CCC4=C3[C@@H](c3ccc(C(C)=O)cc3)C[C@@]21C | 22.5% (inactive)
CC(=O)O[C@H]1CC[C@]2(C)[C@H]3CC=C4[C@@H]5CC(C)(C)CC[C@]5(C(=O)NCCNCCNCCN)CC[C@@]4(C)[C@]3(C)CC[C@H]2C1(C)C | 102% (inactive)
COc1ccc(-c2cc(NC(=O)Nc3ccc4ncsc4c3)no2)cc1 | 89.1% (inactive)
CCN(CC)c1ccc(-c2cc(-c3cc(OC)c(OC)c(OC)c3)nc(N3CCOCC3)c2C#N)cc1 | -54.6% (active)
CC1=CC(=NN=c2cc(C)n([O-])c(C)c2)C=C(C)[N+]1=O | 112% (inactive)
Cc1ccc2oc(=O)cc(C3c4ccc([nH]4)C(c4cc(=O)oc5ccc(C)cc45)c4ccc([nH]4)C(c4cc(=O)oc5ccc(C)cc45)c4ccc([nH]4)C(c4cc(=O)oc5ccc(C)cc45)c4ccc3[nH]4)c2c1 (stereo not given) | -78.2% (active)
COc1cc2c(cc1-c1c(C)noc1C)ncc1nc(C3CCOCC3)n([C@@H](C)COC(F)F)c12 | 52% (inactive)
Cc1[nH]c(-c2cc(N)ccc2Cl)c2c1C(=O)CCCC2 | 31.8% (inactive)
O=S(=O)(Nc1ccc(Br)c(Cl)c1)c1ccc(-c2cnc(C3CC3)o2)cc1 | 5.84% (active)
C=CC(=O)Nc1cccc(-c2nc(SC)nc(NCCN3CCOCC3)c2C#N)c1 | 106% (inactive)

From PubChem BioAssay (NCI)
